According to PubChem BioAssay AID720517 (National Center for Advancing Translational Sciences (NCATS), 2013):
Records with an inconclusive call do not appear. A call without a number means that no potency is given here. The source made the active and inactive calls. Calls follow the shape of the dose curve; as a rule, active = well fitted activation curve with a large enough effect; inconclusive = small, poorly fitted or top-dose-only effect; inactive = flat fitted curve, though single readings scatter.

Assay: qHTS for Inhibitors of Cell Surface uPA Generation: FP59 Counterscreen for Cherry-picked Compounds

SMILES	Potency
O=C(CSc1ccc([N+](=O)[O-])cn1)Nc1nccs1	inactive
CCC(=O)N(Cc1cc2ccc(C)cc2[nH]c1=O)c1ccccc1OC	inactive
Cc1c(C(=O)N(Cc2ccccc2Cl)C2CCS(=O)(=O)C2)oc2ccccc12 (centres undefined)	inactive
COc1cc(CNCc2ccc3c(c2)OCO3)c([N+](=O)[O-])cc1OC	inactive
Cc1cccc(N2C(=O)c3cccc(Oc4ccc(Cl)cc4)c3C2=O)c1	inactive
CC(=O)c1cccc(NC(=O)N2C3CCC2CC(O)(c2cccnc2)C3)c1 (centres undefined)	inactive
Cc1nc(C(=O)N2CCC(n3nccc3NC(=O)Nc3ccccc3Cl)CC2)cs1	inactive
COc1ccc(C(=O)OCC(=O)N(C)C2CCS(=O)(=O)C2)cc1S(=O)(=O)N(C)Cc1ccccc1 (centres undefined)	inactive
COCC(=O)N1CCC(n2nccc2NC(=O)c2ccccc2OC)CC1	inactive
